Experimental findings from PubChem BioAssay are described below.

A short description of experiment [1]: rapamycin-like changes in RPL19A-GFP expression – cell-based, S. cerevisiae, multiplex flow cytometry, primary screen (AID 1862; in the data active = percent of DMSO control GFP below about 86%;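 note: lower values mimic rapamycin by blocking the RPL19A rise seen in DMSO cells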). The following applies: S. cerevisiae RPL19A-GFP strain, flow cytometry fluorescence, 3 h; at 10 µM; stronger effect = lower value. On the technique in general: Flow cytometry measures light scatter and fluorescence of single cells or particles in a stream.

Experiment [2] in a line: TOR pathway GLN3 branch reporter MEP2-GFP changes – S. cerevisiae, multiplex flow cytometry, primary screen (AID 1867;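 active = GFP response, as percent of the DMSO control, above the screen-wide mean plus 3 SD, about 139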;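 note: median GFP channel fluorescence of barcode-gated MEP2-GFP cells measured by flow cytometry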). The settings on record: S. cerevisiae MEP2-GFP strain, 3 h, at 10 µM, stronger effect = higher value, 100% means same as DMSO wells.
The nature of experiment [3]: TOR pathway RTG branch CIT2 reporter changes – S. cerevisiae, GFP fusion, multiplex flow cytometry, primary screen (AID 1870;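 active = percent response above a set limit, the screen-wide mean plus 3 SD, cut at about 130% in these data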;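 note: barcoded CIT2-GFP strain pooled with four other GFP strains with rapamycin as positive control; median GFP fluorescence per well over plate mean of DMSO wells so 100% = DMSO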). The settings on record: S. cerevisiae CIT2-GFP expression, 3 h, at 10 µM, stronger effect = higher value.
Experiment [4] in a line: TOR pathway LAP4-GFP level changes – S. cerevisiae, multiplex flow cytometry, primary screen (AID 1873;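 active = GFP signal, as percent of the solvent control, above the screen mean plus 3 SD, about 149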). The settings on record: S. cerevisiae LAP4-GFP expression, 3 h, at 10 µM, stronger effect = higher value.
Experiment [5] can be described thus: yeast AGP1-GFP level changes, GLN3 branch – cell-based, multiplex flow cytometry, S. cerevisiae, primary screen (AID 1887;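 active = GFP signal above the screen-wide mean plus 3 SD, that is over about 124.5% of the solvent control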;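 note: AGP1-GFP fusion strain of S. cerevisiae within a five-strain barcoded multiplex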). The following applies: 3 h, at 10 µM, stronger effect = higher value.
Experiment [6] can be described thus: reduced mouse 2C T cell binding to pMHC/ICAM-1 vesicles – MLPCN validation set, flow cytometry, LFA-1/ICAM-1 modulator project, pilot screen (AID 2523;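 active = response below a set limit, under 55% cells CD8-positive and vesicle-bound, and CD8 cells' 90th-percentile brightness under 279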;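 for vesicle binding response: mean PE anti-B7-1 fluorescence of CD8+ cells relative to row control; 100% = QL9-loaded vesicles with DMSO vehicle in the same plate row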). The following applies: 2C mouse CD8+ T cells, at 7 µM, stronger effect = lower value; double positive events: measured here: CD8+/vesicle+ event percentage.
For experiment [7], the target named is Integrin beta-1 (Homo sapiens) + Integrin alpha-4 (Homo sapiens) (UniProt P13612+P05556). Put plainly: alpha4beta1 integrin LIBS antibody binding reduction – U937 cells, HUTS-21 mAb, flow cytometry, validation set, VLA-4 allosteric modulator project, pilot screen (AID 2674;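 active = inhibition above 50%, about 3 SD of the validation set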;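 note: antibody binding induced by the VLA-4 ligand LDV present at three times its Kd; 0% = LDV ligand with antibody and no compound and 100% = antibody without LDV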). The following applies: HUTS-21 LIBS mAb binding, at 6.7 µM, stronger effect = higher value, binding induced by LDV ligand.
Sequence of Integrin beta-1 (Homo sapiens) + Integrin alpha-4 (Homo sapiens) (P05556 whole entry, looked up): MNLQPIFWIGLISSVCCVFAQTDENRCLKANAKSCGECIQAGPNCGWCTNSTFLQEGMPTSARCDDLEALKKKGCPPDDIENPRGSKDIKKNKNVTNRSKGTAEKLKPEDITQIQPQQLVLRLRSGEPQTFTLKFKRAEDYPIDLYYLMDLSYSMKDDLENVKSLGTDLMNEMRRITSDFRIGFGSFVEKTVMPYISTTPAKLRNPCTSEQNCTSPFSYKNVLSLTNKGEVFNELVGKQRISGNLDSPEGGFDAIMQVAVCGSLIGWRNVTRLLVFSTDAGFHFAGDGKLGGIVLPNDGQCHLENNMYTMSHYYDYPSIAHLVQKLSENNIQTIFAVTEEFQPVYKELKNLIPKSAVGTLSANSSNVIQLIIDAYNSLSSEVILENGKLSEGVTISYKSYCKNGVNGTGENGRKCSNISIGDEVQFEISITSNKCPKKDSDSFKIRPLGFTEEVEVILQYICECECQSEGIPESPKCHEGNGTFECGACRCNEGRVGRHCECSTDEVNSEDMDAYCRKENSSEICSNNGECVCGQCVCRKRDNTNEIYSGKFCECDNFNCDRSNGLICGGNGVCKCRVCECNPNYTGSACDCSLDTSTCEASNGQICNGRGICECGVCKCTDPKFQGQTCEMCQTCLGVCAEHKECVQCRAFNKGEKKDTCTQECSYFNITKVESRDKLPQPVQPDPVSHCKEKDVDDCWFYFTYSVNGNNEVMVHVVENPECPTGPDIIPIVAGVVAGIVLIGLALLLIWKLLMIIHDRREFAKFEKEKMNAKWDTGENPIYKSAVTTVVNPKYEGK
Sequence of Integrin beta-1 (Homo sapiens) + Integrin alpha-4 (Homo sapiens) (P13612 whole entry, looked up): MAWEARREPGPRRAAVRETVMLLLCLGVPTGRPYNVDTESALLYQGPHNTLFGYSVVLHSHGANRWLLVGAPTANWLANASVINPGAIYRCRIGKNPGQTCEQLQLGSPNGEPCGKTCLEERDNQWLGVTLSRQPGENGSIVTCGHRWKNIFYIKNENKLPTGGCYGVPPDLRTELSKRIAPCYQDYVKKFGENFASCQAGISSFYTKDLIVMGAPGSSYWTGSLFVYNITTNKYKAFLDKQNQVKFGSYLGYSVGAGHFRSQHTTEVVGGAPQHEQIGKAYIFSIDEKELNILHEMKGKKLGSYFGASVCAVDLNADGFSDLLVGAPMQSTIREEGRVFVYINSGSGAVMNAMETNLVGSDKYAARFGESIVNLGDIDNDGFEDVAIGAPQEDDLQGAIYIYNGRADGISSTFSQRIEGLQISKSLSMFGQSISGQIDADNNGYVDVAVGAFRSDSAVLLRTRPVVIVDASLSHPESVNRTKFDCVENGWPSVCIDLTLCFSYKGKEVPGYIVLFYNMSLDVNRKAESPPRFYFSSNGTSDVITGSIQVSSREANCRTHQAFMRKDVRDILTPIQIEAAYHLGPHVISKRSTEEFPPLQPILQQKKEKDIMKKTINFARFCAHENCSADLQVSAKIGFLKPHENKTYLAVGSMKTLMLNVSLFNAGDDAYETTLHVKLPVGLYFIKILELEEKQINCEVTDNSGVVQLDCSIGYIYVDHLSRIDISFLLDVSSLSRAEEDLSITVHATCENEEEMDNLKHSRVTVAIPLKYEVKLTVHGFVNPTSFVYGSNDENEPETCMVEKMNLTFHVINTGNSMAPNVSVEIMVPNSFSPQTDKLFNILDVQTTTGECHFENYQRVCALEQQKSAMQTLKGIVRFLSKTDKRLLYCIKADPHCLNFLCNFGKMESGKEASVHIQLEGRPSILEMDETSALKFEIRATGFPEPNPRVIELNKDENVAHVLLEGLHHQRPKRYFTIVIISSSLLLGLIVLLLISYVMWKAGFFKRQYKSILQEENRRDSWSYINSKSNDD

Experiment [8] is described as follows: calorie-restriction mimetic ROS inhibitors, yeast – validation compound set, pilot screen (AID 2706;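 active = superoxide response below 65% of plate, a cut near 3 SD across the whole screen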;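 note: yeast exposed to compound for one week at 30 degrees C before staining; 100% = mean of all compound wells on the same plate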). The settings on record: S. cerevisiae aging, superoxide DHE fluorescence; at 10 µM; stronger effect = lower value.
Experiment [9] has as its target Beta-adrenergic receptor kinase 1 (Homo sapiens) (UniProt P25098). Put plainly: GRK2 binders displacing RNA aptamer, biochemical, validation, human GRK2, bead flow cytometry (AID 488806;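 active = aptamer binding inhibition above 30%, about 3 SD of noise from non-fluorescent compounds; inactive = inhibition at or below 30%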). The settings on record: bead-bound GRK2, FAM-aptamer displacement, at 10 µM, stronger effect = higher value.
The target of experiment [10] is Beta-2 adrenergic receptor (Homo sapiens) (UniProt P07550). The experiment is described as follows: agonist-induced loss of surface beta2AR – cell-based, FAP fluorogen, flow cytometry, validation set, pilot screen (AID 504459).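 Note: agonist-driven loss of surface beta2AR via internalization measured by FAP dye flow cytometry.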 The following applies: Am2.2-beta2AR cells, at 10 µM, stronger effect = higher value.
Sequence of Beta-2 adrenergic receptor (Homo sapiens) (P07550 whole entry, looked up): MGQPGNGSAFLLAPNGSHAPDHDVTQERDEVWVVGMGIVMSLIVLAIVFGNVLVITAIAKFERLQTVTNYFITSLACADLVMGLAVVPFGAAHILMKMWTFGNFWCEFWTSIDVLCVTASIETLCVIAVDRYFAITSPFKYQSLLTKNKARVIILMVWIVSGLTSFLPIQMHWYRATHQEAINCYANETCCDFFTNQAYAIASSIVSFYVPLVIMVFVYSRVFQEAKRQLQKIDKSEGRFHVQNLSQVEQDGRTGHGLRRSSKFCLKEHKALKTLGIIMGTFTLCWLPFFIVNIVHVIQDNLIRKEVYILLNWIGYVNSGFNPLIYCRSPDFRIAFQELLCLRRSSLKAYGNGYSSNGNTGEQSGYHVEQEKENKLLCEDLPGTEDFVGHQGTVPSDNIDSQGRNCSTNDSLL
Experiment [11] has as its target AP-2 complex subunit beta (Homo sapiens) (UniProt P63010). The experiment is described as follows: beta-arrestin/AP2 interaction blockers – biochemical, validation set, GST-AP2 beads, flow cytometry, pilot screen (AID 504541;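 active = inhibition above 54%, about 3 SD of non-fluorescent compounds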;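 note: AP2 carries R879A mutation and is captured from E. coli lysate; bead-bound FITC arrestin peptide fluorescence measuring arrestin peptide binding to AP2; 0% = DMSO wells and 100% = excess unlabeled arrestin peptide control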). The following applies: FITC arrestin peptide, at 10 µM, stronger effect = higher value, AP2 beta2 appendage fragment, R879A mutant.
Experiment [12] can be described thus: cytosolic pH regulators acting via V-ATPase – S. cerevisiae, pHLuorin, HTS validation (AID 504600; in the data active = response above about 15%;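 note: plate controls were DMSO for no effect and reference compound for full effect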). The following applies: V-ATPase proton transport, at 10 µM, stronger effect = higher value.
Experiment [13] concerns anti-desmoglein-3 scFv antibody binding to human DSG3. The experiment is described as follows: blockers of pathogenic pemphigus antibody–desmoglein-3 binding – biochemical, validation compound set, bead-based, flow cytometry, pilot screen (AID 588368;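 active = binding below the plate cutoff, the plate median minus 3 SD, with a reading above zero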;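 note: signal is the median channel fluorescence of bead-bound GFP antibody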). The settings on record: Protein G beads, DSG3-Fc, scFv-GFP binding, at 10 µM, stronger effect = lower value.
Experiment [14] is described as follows: Nile Red efflux blockade in pump-expressing yeast – validation compound set, multiplex, phenotypic, pilot screen (AID 588506;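 active = efflux inhibition above 0.42, the validation set average plus 4 SD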;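 note: Nile Red retained in cells so higher fluorescence means more efflux inhibition; 0 = negative control wells and 1 = enniatin B 25 µM full block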). The following applies: S. cerevisiae pump-expressing triplex, Nile Red efflux flow cytometry; at 10 µM; stronger effect = higher value; the pumps come from Candida albicans.
The target in experiment [15] is ATP-binding cassette sub-family B member 6 (Homo sapiens) (UniProt Q9NP58). The experiment is described as follows: blockers of ABCB6-driven porphyrin uptake – K562-ABCB6 cells, flow cytometry, validation set, pilot screen (AID 588550;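 active = inhibition above the screen-wide mean plus 3 SD, about 51%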;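 note: 0% = DMSO wells and 100% = benzethonium chloride 70 µM positive control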). The settings on record: K562-ABCB6 porphyrin accumulation, 1 h, at 10 µM, stronger effect = higher value.
Sequence of ATP-binding cassette sub-family B member 6 (Homo sapiens) (Q9NP58 whole entry, looked up): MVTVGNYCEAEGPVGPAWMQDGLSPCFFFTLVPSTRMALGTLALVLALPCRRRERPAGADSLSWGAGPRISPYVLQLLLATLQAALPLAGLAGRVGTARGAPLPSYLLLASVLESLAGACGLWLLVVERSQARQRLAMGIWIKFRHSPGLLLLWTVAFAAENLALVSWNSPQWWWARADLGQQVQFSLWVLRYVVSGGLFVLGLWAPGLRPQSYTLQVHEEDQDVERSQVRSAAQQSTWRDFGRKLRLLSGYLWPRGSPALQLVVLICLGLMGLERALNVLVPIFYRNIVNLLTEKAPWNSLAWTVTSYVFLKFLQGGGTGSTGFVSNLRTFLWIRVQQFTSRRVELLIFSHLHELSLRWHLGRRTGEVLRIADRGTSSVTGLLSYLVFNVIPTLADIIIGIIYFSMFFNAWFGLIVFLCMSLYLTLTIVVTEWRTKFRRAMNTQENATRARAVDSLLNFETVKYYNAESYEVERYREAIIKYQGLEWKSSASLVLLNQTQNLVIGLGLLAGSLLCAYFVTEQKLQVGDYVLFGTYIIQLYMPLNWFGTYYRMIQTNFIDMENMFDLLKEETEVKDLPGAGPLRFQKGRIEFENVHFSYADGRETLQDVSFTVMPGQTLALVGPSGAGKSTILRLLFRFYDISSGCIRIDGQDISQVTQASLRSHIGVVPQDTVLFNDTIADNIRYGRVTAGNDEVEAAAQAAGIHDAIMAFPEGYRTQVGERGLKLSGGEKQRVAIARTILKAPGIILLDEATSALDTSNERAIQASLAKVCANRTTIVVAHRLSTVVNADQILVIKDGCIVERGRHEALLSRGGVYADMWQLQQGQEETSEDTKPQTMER
A short description of experiment [16]: AML differentiation inducers, ER-HoxA9 marrow cells – cell-based, GFP/MAC1 double positive, flow cytometry, validation set, primary screen (AID 588685;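 active = differentiation response of at least 50%, scaled between solvent and reference control, from cells with both markers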;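 note: compound exposure lasts four days before antibody staining and flow analysis; 0% = DMSO wells and 100% = 5 µM fulvestrant positive control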). The following applies: stronger effect = higher value, normalized: vehicle 0, fulvestrant 100.

Inconclusive results are not listed. The source made the active and inactive calls.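 Rule for the calls, unless noted: active = percent response above 42, roughly 3 SD of non-fluorescent test compounds; inactive = the rest.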

Sequence of AP-2 complex subunit beta (Homo sapiens) (P63010 whole entry, looked up, the tested form may be a part, one chain of several): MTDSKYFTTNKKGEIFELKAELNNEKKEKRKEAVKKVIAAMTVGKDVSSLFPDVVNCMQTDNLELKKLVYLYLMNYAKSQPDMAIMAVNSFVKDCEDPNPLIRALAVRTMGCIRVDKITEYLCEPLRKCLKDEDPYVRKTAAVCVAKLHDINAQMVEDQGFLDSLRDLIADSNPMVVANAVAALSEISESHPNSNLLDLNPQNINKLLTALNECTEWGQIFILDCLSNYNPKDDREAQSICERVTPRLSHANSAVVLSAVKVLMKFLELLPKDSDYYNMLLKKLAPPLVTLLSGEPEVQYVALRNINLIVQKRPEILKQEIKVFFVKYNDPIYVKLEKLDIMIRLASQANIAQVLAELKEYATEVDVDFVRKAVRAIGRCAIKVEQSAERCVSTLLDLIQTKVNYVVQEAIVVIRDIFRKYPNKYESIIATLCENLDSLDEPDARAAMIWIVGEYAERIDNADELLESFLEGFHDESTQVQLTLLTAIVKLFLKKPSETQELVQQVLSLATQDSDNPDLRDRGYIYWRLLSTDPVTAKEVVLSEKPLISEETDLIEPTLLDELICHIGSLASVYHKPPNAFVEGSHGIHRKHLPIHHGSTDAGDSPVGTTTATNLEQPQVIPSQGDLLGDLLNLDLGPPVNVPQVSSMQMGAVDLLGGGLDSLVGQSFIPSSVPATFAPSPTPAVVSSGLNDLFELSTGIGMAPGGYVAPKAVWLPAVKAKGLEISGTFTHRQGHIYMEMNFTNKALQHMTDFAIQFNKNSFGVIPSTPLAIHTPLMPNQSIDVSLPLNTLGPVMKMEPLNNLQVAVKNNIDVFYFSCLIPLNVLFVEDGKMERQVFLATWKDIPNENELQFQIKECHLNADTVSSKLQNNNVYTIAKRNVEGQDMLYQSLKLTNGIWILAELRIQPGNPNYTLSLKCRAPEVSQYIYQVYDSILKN
Sequence of Beta-adrenergic receptor kinase 1 (Homo sapiens) (P25098 whole entry, looked up): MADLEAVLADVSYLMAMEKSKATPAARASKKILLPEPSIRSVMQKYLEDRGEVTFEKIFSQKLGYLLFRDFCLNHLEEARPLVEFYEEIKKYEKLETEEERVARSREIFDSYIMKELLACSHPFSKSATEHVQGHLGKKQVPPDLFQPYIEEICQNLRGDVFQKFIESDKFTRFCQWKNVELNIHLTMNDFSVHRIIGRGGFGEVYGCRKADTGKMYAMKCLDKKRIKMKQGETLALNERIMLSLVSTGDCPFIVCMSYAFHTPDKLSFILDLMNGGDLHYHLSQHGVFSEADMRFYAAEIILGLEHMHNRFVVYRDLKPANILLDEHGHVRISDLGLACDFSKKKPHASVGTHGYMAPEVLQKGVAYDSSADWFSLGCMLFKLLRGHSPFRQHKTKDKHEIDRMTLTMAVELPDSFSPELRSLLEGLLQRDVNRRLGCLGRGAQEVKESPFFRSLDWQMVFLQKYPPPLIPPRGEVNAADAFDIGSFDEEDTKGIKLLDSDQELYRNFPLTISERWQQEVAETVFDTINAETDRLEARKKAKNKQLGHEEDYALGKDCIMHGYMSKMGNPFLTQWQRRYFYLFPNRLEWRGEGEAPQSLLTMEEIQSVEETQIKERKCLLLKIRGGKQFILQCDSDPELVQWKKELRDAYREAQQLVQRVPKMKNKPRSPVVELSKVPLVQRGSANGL

Take `CC(=O)N(CCC(Cc1ccccc1)c1ccco1)Cc1ccco1` (stereo not given): the percent of DMSO control GFP in [1] is 88.7% (inactive). Also, the GFP response vs DMSO in experiment [2] is 145% (active); in [4], 77.6% (inactive). Moreover, the percent response of DMSO control in experiment [3] is 104% (inactive). In experiment [5], the GFP response, % of DMSO is 77.1% (inactive). Besides, the double positive events in [6] is 68.1%. Besides, the vesicle binding response in [6] was 172% (inactive). Also, the inhibition is -0.33% (inactive) in experiment [7], 13.6% (inactive) in experiment [11] and 5% (inactive) in experiment [15]. The superoxide response (% of plate) in experiment [8] is 96.2% (inactive). Besides, the aptamer binding inhibition in experiment [9] was 1% (inactive). Besides, the values for the response in [10] and in experiment [12] were 5.89% (inactive) and -4.34% (inactive), respectively. The binding (% of control) in [13] was 97.4% (inactive). In addition, in experiment [14], the efflux inhibition (fraction of control) is -0.06 (inactive). For the same compound, the differentiation response in experiment [16] was -3.28% (inactive).

Turning to `O=C(COc1ccc2ccc(=O)oc2c1)c1ccccc1`, in experiment [1], the percent of DMSO control GFP was 91.1% (inactive). The GFP response vs DMSO in experiment [2] was 130% (inactive); in [4] it was 85.3% (inactive). Moreover, the percent response of DMSO control in experiment [3] is 102% (inactive). For the same compound, the GFP response, % of DMSO in experiment [5] is 88.4% (inactive). In experiment [6], this compound showed a double positive events of 59.9%. The vesicle binding response in experiment [6] was 132% (inactive). The inhibition in [7] was -8.09% (inactive); in [11], 14.3% (inactive); in experiment [15] it was -10% (inactive). Further, the superoxide response (% of plate) in experiment [8] is 98.8% (inactive). Besides, the aptamer binding inhibition in experiment [9] was 1% (inactive). Besides, the response is -4.3% (inactive) in experiment [10] and -1.1% (inactive) in experiment [12]. For the same compound, the binding (% of control) in [13] is 97.6% (inactive). For the same compound, the efflux inhibition (fraction of control) in [14] was 0.19 (inactive). Moreover, the differentiation response in experiment [16] is -0.82% (inactive).

With `CCCCCCC(=O)N(O)C1CC(=O)N(Cc2ccccc2)C1=O` (stereo not given), the percent of DMSO control GFP in experiment [1] was 106% (inactive). Further, the results for the GFP response vs DMSO in experiment [2] and in experiment [4] were 101% (inactive) and 94% (inactive), respectively. Further, the percent response of DMSO control in experiment [3] was 107% (inactive). The GFP response, % of DMSO in experiment [5] is 101% (inactive). Moreover, in experiment [6], the double positive events was 59.7%. Further, in experiment [6], the vesicle binding response was 191% (inactive). The inhibition is -0.45% (inactive) in experiment [7], 6.86% (inactive) in experiment [11] and 9% (inactive) in experiment [15]. Also, in experiment [8], the superoxide response (% of plate) was 103% (inactive). Also, in experiment [9], the aptamer binding inhibition is 1% (inactive). Besides, the response in experiment [10] was -3.98% (inactive); in experiment [12], 0.52% (inactive). The binding (% of control) in [13] is 100% (inactive). Further, the efflux inhibition (fraction of control) in [14] was -0.01 (inactive). Further, the differentiation response in [16] was -4.64% (inactive).

`CC1(C)CC(NCc2ccccc2)CCO1` (stereo not given): the percent of DMSO control GFP in experiment [1] is 103% (inactive). Further, the GFP response vs DMSO was 97.6% (inactive) in experiment [2] and 101% (inactive) in experiment [4]. In experiment [3], the percent response of DMSO control is 96.4% (inactive). For the same compound, in experiment [5], the GFP response, % of DMSO is 114% (inactive). The double positive events in experiment [6] was 60.6%. In addition, in [6], the vesicle binding response is 226% (inactive). Besides, the figures for the inhibition in experiment [7], in [11] and in experiment [15] were 13.4% (inactive), 60.9% (active) and 4% (inactive), respectively. Also, in experiment [8], the superoxide response (% of plate) was 94.9% (inactive). The aptamer binding inhibition in experiment [9] was 0% (inactive). For the same compound, the response in experiment [10] is -7.51% (inactive); in experiment [12], 5.23% (inactive). The binding (% of control) in experiment [13] was 101% (inactive). Moreover, the efflux inhibition (fraction of control) in [14] is 0.04 (inactive). Also, the differentiation response in experiment [16] is -7.94% (inactive).

On to `Cc1nc2ccccn2c(=O)c1CCN1CCC(C(=O)c2ccc(F)cc2)CC1`, for which the percent of DMSO control GFP in [1] was 103% (inactive). Also, the GFP response vs DMSO in [2] is 105% (inactive); in [4], 101% (inactive). Moreover, in experiment [3], the percent response of DMSO control is 104% (inactive). Also, the GFP response, % of DMSO in experiment [5] is 104% (inactive). This compound gave a double positive events in [6] of 56.6%. In experiment [6], the vesicle binding response is 166% (inactive). For the same compound, the inhibition in experiment [7] is -26.6% (inactive); in experiment [11], 51.2% (inactive); in experiment [15] it was 2% (inactive). Besides, the superoxide response (% of plate) in experiment [8] was 95.8% (inactive). Moreover, the aptamer binding inhibition in [9] is 0% (inactive). In addition, the results for the response in experiment [10] and in [12] were -22.4% (inactive) and -1.11% (inactive), respectively. Further, in [13], the binding (% of control) is 106% (inactive). Besides, the efflux inhibition (fraction of control) in experiment [14] is -0.025 (inactive). In [16], the differentiation response was -10.4% (inactive).

As usually defined, the inhibition is the drop in the measured response relative to a control, in per cent.
